RE007 growth inh: less growth of the S. pombe RE007 Vpr strain | S. pombe RE007 Vpr strain, BacTiter-Glo ATP luminescence, 24 h | Potency, µM (series often up to 92.2 µM), without a hit: top-dose activity change, negative = less growth, usual class: inhibitors | hit rate 0.21% among 360,000 | AID 651644; active means well fitted falling curve with a large enough effect; inconclusive means small, poorly fitted or top-dose-only effect; inactive means no such curve, though single readings can be large or run the other way; further: potency means the concentration at half of the fitted maximal effect; on the % scale 0 is the no-effect control and ±100 the full control effect; nearly all actives have a fitted effect of over 50% in size
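Fission yeast strain RE007, carrying one chromosomally integrated HIV-1 vpr copy, was seeded at OD 0.01 in PMG+AL medium with 23 nL pinned compound. After 24 h at 30 °C and 99% humidity, viability was read by BacTiter-Glo luminescence.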
Shiga inhibitor: blocks Shiga toxin action in Vero cells. Vero cells, Shiga toxin protein synthesis inhibition reporter. inhibition, % at 38.7 µM. hit rate 9.2% among 290,000; in the data active means inhibition mostly above about 28%, no sharp cut-off; inactive means mostly below about 43%; further: 0% is about no effect
Cycloheximide cs: affects cycloheximide protein synthesis inhibition readout, counter-screen; cell reporter, cycloheximide protein synthesis inhibition counterscreen; max response, %; hit rate 12% among 300,000; in the data active means max response mostly above about 13%, no sharp cut-off; inactive means mostly below about 14%; further: read at 38.3 µM for the half of the compounds with a filed dose; 0% is about no effect
FBPA Giardia inh: blocks Giardia fructose-bisphosphate aldolase activity. A8B2U2. purified Giardia FBPA. Potency, µM (top dose mostly 59.6 µM), for inactives: at the highest dose activity, negative = inhibition, most hits filed as inhibitors. hit rate 0.71% among 290,000. AID 2451; further: potency means the concentration at half of the fitted maximal effect; on the % scale 0 is the no-effect control and ±100 the full control effect; nearly all actives have a fitted effect of over 55% in size
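40 nM FBPA preincubated 10 min at RT with compound (up to 57.5 uM final), then substrate plus GAPDH/TPI/NAD/arsenate coupling and diaphorase/resazurin added. Fluorescence read after 20 min at RT, 525/598 nm.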
LmPK inh: blocks Leishmania mexicana pyruvate kinase activity; Q27686; purified LmPK, Kinase-Glo ATP luminescence, 1 h; Potency, µM (highest dose often 57.5 µM), for inactives: top-dose activity change, negative = inhibition, usual class: inhibitors; hit rate 0.37% among 290,000; AID 1721; further: potency means the concentration at half of the fitted maximal effect; on the % scale 0 is the no-effect control and ±100 the full control effect
Target sequence (Q27686 whole entry, looked up): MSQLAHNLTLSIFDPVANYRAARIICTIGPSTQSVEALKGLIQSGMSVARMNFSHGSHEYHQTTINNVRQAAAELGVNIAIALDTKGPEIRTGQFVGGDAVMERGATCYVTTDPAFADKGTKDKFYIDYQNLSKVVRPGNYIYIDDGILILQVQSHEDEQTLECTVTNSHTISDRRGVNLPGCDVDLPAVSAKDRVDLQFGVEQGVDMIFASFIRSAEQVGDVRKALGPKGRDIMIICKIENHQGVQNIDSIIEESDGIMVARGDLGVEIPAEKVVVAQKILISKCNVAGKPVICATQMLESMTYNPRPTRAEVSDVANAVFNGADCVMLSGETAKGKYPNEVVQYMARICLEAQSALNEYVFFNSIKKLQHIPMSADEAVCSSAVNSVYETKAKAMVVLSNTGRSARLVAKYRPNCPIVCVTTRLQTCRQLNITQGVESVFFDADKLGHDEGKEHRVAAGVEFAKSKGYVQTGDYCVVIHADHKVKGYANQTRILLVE
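qHTS format; LmPK 0.1 nM; substrates PEP 0.5 mM and ADP 0.1 mM. One-hour room-temperature incubation, then coupled luciferase luminescence; 0.5 nM enzyme wells mark activation.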
TbPYK inhibitor: inhibitors of Trypanosoma brucei pyruvate kinase; Q57TT1; Potency, µM (highest dose often 76.8 µM), for the others: at the highest dose activity, negative = inhibition, actives largely listed as inhibitors; AID 624173; hit rate 0.12% among 410,000; TbPYK enzyme, Kinase-Glo Plus ATP luminescence, 45 min; further: potency means the concentration at half of the fitted maximal effect; on the % scale 0 is the no-effect control and ±100 the full control effect; nearly all actives have a fitted effect of over 50% in size
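Readout: single end-point luminescence (Kinase-Glo Plus, 10 min). Reaction conditions were TbPYK/substrate plus 130 uM ADP, 45 min at RT, pH 7.2 TEA buffer. No-enzyme wells served as controls, and data were normalized before concentration-response fitting.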
Starred values were filed as active, the others as inactive; u = inconclusive; x = no result given; + = active, no number; [ ] = another dose, or the depositor's remark. Many of the other results were omitted from the sample, so hits are more common in it than they were. Unless noted, the call rests on the fitted dose curve; in most records, active means well fitted curve in the direction sought with a large enough effect; inconclusive means small, poorly fitted or top-dose-only effect, or another doubt; inactive means no such curve, though single readings can be large; an effect the other way counts as inactive or inconclusive.

SMILES	RE007 growth inh	Shiga inhibitor	Cycloheximide cs	FBPA Giardia inh	LmPK inh	TbPYK inhibitor
CC(=C/c1ccc(C(C)C)cc1)/C=N/NC(=O)CSc1ccccn1	30%	157*	71*	4%	3%	-1%
COc1cc(/C=N/Nc2cc(C)nc(N)n2)ccc1O	6%	36*	13	-25%	0%	4%
N#C/C(=C\c1cccnc1)C(=O)Nc1ccc(C(=O)O)cc1	-2%	-6	-2	-4%	2%	-4%
NS(=O)(=O)c1ccc(CNC(=O)c2ccc3ccccc3n2)cc1	11%	7	1	0%	8%	1%
Cc1ccn2c(c1)nc(=O)c1cc(S(=O)(=O)N3CCC(C)CC3)c(Cl)cc12	x	x	x	x	x	0%
CS(=O)(=O)N1N=C(c2ccco2)CC1c1ccc(Br)cc1 (centres undefined)	7%	19	21*	6%	-1%	2%
Cc1nnc(NC(=O)c2cccc(F)c2)s1	-1%	-3	7	6%	-2%	2%
Cc1nn(CC(=O)NC2CCC(C)CC2)c(C)c1[N+](=O)[O-] (centres undefined)	7%	x	x	x	x	-5%
COC(=O)[C@H](Cc1ccccc1)NC(=O)[C@]1(C)C[C@H]1[C@H](NC(=O)OCc1ccccc1)c1ccccc1	x	x	x	-4%	x	x
COC(=O)c1ccc(N=Nc2ccccc2)cc1	0%	79*	32*	1%	-1%	-3%
Cc1cc(Cl)c2oc(C(=O)N(C)Cc3ccon3)c(C)c2c1	-4%	95*	48*	22%	4%	1%
COCCC1CCCCN1C(=O)c1cc(COc2ccc(C)nc2)on1 (centres undefined)	-9%	45	49*	-5%	9%	12%
Nc1ccccc1C(=O)NC1CCCNC1=O (centres undefined)	-4%	x	x	x	x	3%
CC1CCC(=O)N(CCSc2ccccc2)CC1 (centres undefined)	2%	37*	25*	10%	0%	-4%
Cc1cc(C)c2c(N)c(C(=O)NC3CCCC3)sc2n1	3%	70*	20*	-14%	0%	-28%
COc1cccc(C2=NO[C@@H]3C(=O)N(Cc4ccccc4)C(=O)[C@H]23)c1OC	-9%	27	4	-7%	8%	2%
Cc1cccc(Nc2nc(-c3ccc(F)cc3)cs2)n1	8%	105*	46*	-2%	-7%	-1%
CCc1ccc(-c2nn(Cc3ccccc3)cc2C=O)cc1	-5%	90*	50*	-1%	0%	1%
CCc1ccc(NC(=O)CSc2ccccn2)cc1	-15%	64	40*	-8%	4%	-1%
Cc1ccc(-n2c(SCC(=O)NCc3ccc(F)cc3)nc3c([nH]c4ccccc43)c2=O)cc1	x	x	x	x	x	1%
CN(C)CCN1C(=O)C(=O)/C(=C(/O)c2ccc3c(c2)OCCO3)C1c1ccccn1 (centres undefined)	-12%	102*	42*	u	-1%	0%
O=C(CCCCCn1c(=O)c2sccc2n(CC(=O)Nc2ccccc2F)c1=O)NCc1ccc2c(c1)OCO2	x	x	x	x	x	-1%
O=C(CN1CC(c2ccccc2)CC1=O)OCc1ccccc1F (centres undefined)	4%	97*	44*	4%	5%	-8%
O=C(Cn1cc(COc2c(F)c(F)cc(F)c2F)nn1)c1ccc(O)cc1	-1%	x	x	x	x	4%
CS(=O)(=O)N1CCN(c2ccc(NC(=O)C(c3ccccc3)c3ccccc3)cc2)CC1	4%	-2	-4	-11%	4%	-8%
SMILES	RE007 growth inh	Shiga inhibitor	Cycloheximide cs	FBPA Giardia inh	LmPK inh	TbPYK inhibitor
O=C(CCSc1ccccc1)N1CCN(c2ccccc2)CC1	-16%	90*	39*	6%	3%	4%
CCc1ccc(CN(Cc2ccco2)C(=O)COc2ccc(Cl)cc2C)cc1	x	x	x	x	x	0%
COc1ccc(CNc2ccc(C(=O)O)cc2)cc1	0%	44*	26*	16%	-4%	-3%
O=C(N1CCCC1)C(F)(F)Oc1ccc(F)cc1	-9%	32*	14	1%	-3%	-3%
C=C(C)[C@H]1CC=C(CO)CC1	x	22	4	3%	x	x
C/C(=C(\CCO)SSCC1CCCO1)N(C=O)Cc1cnc(C)nc1N (centres undefined)	x	x	x	x	x	5%
C=CC1=C2C=C(C3CC3)N(C3CCCCC3)C=C2C(=O)C(C)(OC(=O)c2ccco2)C1=O (centres undefined)	x	x	x	u	0%[11.5 µM]	x

Compound activity deposited in PubChem BioAssay by National Center for Advancing Translational Sciences (NCATS).
